Inconclusive results are not listed. A call without a number means that no potency is given here. The source made the active and inactive calls. The call rests on the fitted dose curve; in most records, active means well fitted inhibition curve with a large enough effect; inconclusive means small, poorly fitted or top-dose-only effect; inactive means no such curve, though single readings can be large or run the other way.
Potency means the concentration at half of the fitted maximal effect.

Chain of Tumor susceptibility gene 101 protein (Homo sapiens) (Q99816 whole entry, looked up, the tested form may be a part): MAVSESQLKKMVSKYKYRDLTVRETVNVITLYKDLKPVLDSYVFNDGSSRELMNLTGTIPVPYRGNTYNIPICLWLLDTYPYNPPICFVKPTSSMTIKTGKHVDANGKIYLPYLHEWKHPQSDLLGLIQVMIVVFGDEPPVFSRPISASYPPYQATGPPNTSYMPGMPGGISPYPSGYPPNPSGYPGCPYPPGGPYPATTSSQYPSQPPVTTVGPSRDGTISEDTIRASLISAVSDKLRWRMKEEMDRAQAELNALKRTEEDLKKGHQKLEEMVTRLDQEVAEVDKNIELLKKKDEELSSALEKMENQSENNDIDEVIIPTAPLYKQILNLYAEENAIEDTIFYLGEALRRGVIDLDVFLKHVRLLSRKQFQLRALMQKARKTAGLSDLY

The test concerns the target Tumor susceptibility gene 101 protein (Homo sapiens) (UniProt Q99816). Nature of the test: qHTS Assay for Iinhibitors of HIV-1 Budding by Blocking the Interaction of PTAP/TSG101: Hit Validation in TR assay. Particulars: Tsg101 binding domain + Texas Red-labeled PTAP peptide, fluorescence polarization, 20 min; series mostly up to 57.5 µM. The method in brief: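 Texas Red-PTAP peptide (50 nM) binding to Tsg101 binding domain (10 uM), both final, in pH 7.5 HEPES buffer, read as polarization after 20 min at room temperature; compounds pinned before peptide addition.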
For orientation: qHTS replaces the single test concentration by a dilution series.
With `CC(C)CSC1=NSC2=NC(=O)/C(=C\c3coc4ccccc4c3=O)C(=N)N12`, the Potency result is “inactive”.
Then `Cn1c(=O)c(Nc2ccc(O)cc2)c2c3c(cccc31)C(=O)c1ccccc1-2`, with “inactive”; and `COc1ccc(/C(O)=C/c2nc3ccccc3n(-c3ccccc3)c2=O)cc1`, with “inactive”; and `O=C1CCNc2ccc(-c3ccccc3)cc21`, with “inactive”.
Turning to `COc1cccc(C2C3CN(C)CC=C3C(C#N)=C(N)C2(C#N)C#N)c1OC` (centres undefined), the Potency entry is “inactive”.
With `Cn1c(/C(C#N)=C/c2ccc(-c3ccc(S(N)(=O)=O)cc3)o2)nc2ccccc21` the entry was “inactive”; with `CCc1cccc2cc3c(N)c(C(=O)Nc4ccc(S(=O)(=O)N5CCCC5)cc4)sc3nc12`, “inactive”.
Then `COC(=O)c1cc2c(N)c(C(=O)c3ccc(Cl)cc3)sc2nc1C(OC)OC`, with “inactive”.
Turning to `O=c1cc2oc3cc(O)c(O)cc3c(-c3ccccc3O)c-2cc1O`, the Potency is 16.3 µM (active).
Then `OCCN(CCO)c1nc(N2CCCCC2)c2nc(N(CCO)CCO)nc(N3CCCCC3)c2n1`, with “inactive”; and `CCN(CC)c1ccc2cc(C(=O)NNC(=O)c3ccc(S(=O)(=O)N4CCCCC4)cc3)c(=O)oc2c1`, with “inactive”; and `O=C(NCc1ccco1)c1cccc2c1C(=O)c1ccc(N3CCC(Cc4ccccc4)CC3)cc1S2(=O)=O`, with “inactive”.
With `Cc1ccc(C2C=C(c3ccc(Cl)cc3)Nc3nc(NS(=O)(=O)c4ccccc4)nn32)cc1` (centres undefined) the entry was “inactive”; with `C1=C(c2ccc(-c3ccccc3)cc2)Nc2ncnn2C1c1ccco1` (centres undefined), “inactive”; with `COc1cccc(/C(O)=C/c2nc3ccc(C(=O)NCCc4ccc(Cl)cc4)cc3[nH]c2=O)c1`, “inactive”.
Then `COc1ccc2c(C#N)c3ccccn3c2c1`, with “inactive”.
As to `CCCCNc1c2c3c(cccc3n(C)c1=O)C(=O)c1ccccc1-2`, the Potency result is “inactive”.
Then `CC(OC(=O)c1c2c(nc3ccccc13)/C(=C\c1ccc3c(c1)OCO3)CCC2)C(=O)Nc1ccc(S(N)(=O)=O)cc1` (centres undefined), with “inactive”.
For the molecule `CCn1c(C)cc(C=C2C(=O)c3ccccc3C2=O)c1C`, the Potency entry was “inactive”.
With `Cn1nc([N+](=O)[O-])c(C(C#N)c2nc3ccccc3n2C)c(Cl)c1=O` (centres undefined) the entry was “inactive”; with `CNc1ccc2c3c(cccc13)C(=O)N(C)C2=O`, “inactive”.
Then `O=C(NC1CCCC1)c1cccc2c1C(=O)c1ccc(N3CCCCC3)cc1S2(=O)=O`, with “inactive”; and `O=C1Nc2ccc(Cl)cc2C12Nc1ccccc1-c1nnc(SCc3ccccc3F)nc1O2` (centres undefined), with “inactive”; and `O=C1/C(=C/c2ccco2)Oc2c1ccc(O)c2CN1CCCCC1`, with “inactive”.
`CCN1CCc2c(sc(NC(=O)CSc3ccccc3)c2-c2nc3ccccc3s2)C1`: the Potency entry was “inactive”.
Then `Cn1c(=O)c2[nH]c(COc3ccccc3)nc2n(C)c1=O`, with “inactive”; and `Cn1c(=O)cc2c3c(c(N4CCCCC4)ccc31)C(=O)c1ccccc1-2`, with “inactive”.
Take `O=C(Cc1nc2ccccc2[nH]c1=O)c1ccccc1`: the Potency entry is “inactive”.
With `O=c1c(/C=C(\O)c2ccc(F)cc2)nc2ccccc2n1-c1ccccc1` the entry was “inactive”; with `COc1ccc(N=Nc2nc3cc(Br)c(Br)cc3n2C)c(OC)c1`, “inactive”.
With `Oc1[nH]c2ccccc2c1N=Nc1ccccc1` the entry was “inactive”.
Turning to `CS(=O)(=O)Nc1nc2n(n1)C(c1ccccc1)C=C(c1ccc(Br)cc1)N2` (centres undefined), the Potency result is “inactive”.
Then `Cc1cccc2cc(/C=C3\N=C(c4ccccc4)OC3=O)c(N3CCOCC3)nc12`, with “inactive”.
On to `COc1ccc(C(=O)c2sc3nc(C)cc(-c4cccs4)c3c2N)cc1OC`, for which the Potency result is “inactive”.
With `CCCN1C(=O)/C(=C\C=C2\N(CC)c3ccccc3C2(C)C)SC1=S` the entry was “inactive”.
Then `O=C(CC1CC2CCC1C2)NCc1cccs1` (centres undefined), with “inactive”; and `CCOc1ccc(-c2nn(-c3ccccc3)cc2/C=C2\SC(=S)N(C3CCS(=O)(=O)C3)C2=O)cc1` (centres undefined), with “inactive”; and `CCOC(=O)Cn1c(=NC(=O)c2ccc([N+](=O)[O-])s2)sc2ccccc21`, with “inactive”.
With `c1ccc(-c2cn3nc(-c4ccccc4)c(-c4ccccc4)nc3n2)cc1` the entry was “inactive”.

For the origin of these results see PubChem BioAssay AID651599 (National Center for Advancing Translational Sciences (NCATS), 2012).
